Experiment [1] can be described thus: antimalarial activity against Dd2 strain (AID 2302;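 active means growth inhibition above 50% at the single 2 µM test dose, taken to imply half-maximal potency below 2 µM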;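 further: 0% = DMSO untreated growth and 100% = chloroquine plus artemisinin killed control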). Particulars: P. falciparum Dd2 in RBCs, LDH growth readout, 72 h; at 2 µM; hits give high values.
Experiment [2] can be described thus: human hepatoma cell viability loss – ATP luminescence, cytotoxicity control for P. falciparum antimalarial project, primary screen (AID 2303;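 active means inhibition above 50%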;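 further: 0% = DMSO wells and 100% = digitonin-killed cells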). Particulars: HepG2 viability, 24-48 h, at 10 µM, hits give high values.
Experiment [3] has as its target L-lactate dehydrogenase (Plasmodium falciparum (isolate CDC / Honduras)) (UniProt Q27743). Nature of the experiment: PfLDH activity inhibition – cell lysate, 3D7 strain, counter-screen for P. falciparum growth inhibition project (AID 2304).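 Further: 0% = vehicle and 100% = reference inhibitor.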 As to conditions: P. falciparum 3D7 crude extract, LDH APAD/NBT absorbance; at 2 µM; hits give high values. (Counterscreens check selectivity or assay interference.)

Experiment [4] is described as follows: inhibition of 3D7 malaria parasite growth – strain 3D7 (AID 2306).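 Further: 0% = DMSO wells and 100% = chloroquine plus artemisinin control wells.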 As to conditions: P. falciparum 3D7 erythrocytic growth, LDH absorbance, 72 h; at 2 µM; hits give high values.
Experiment [5] deals with Calcium-dependent protein kinase 1 (Plasmodium falciparum (isolate 3D7)) (UniProt P62344). Nature of the experiment: PfCDPK1 kinase inhibitors, biochemical, TCAMS library (AID 1159585; cut-off not given, nearly all actives have IC50 up to about 0.98 µM;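 further: inhibitors leave more ATP so luminescence rises with inhibition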). Particulars: recombinant PfCDPK1, Kinase-Glo ATP depletion luminescence.
Experiment [6] concerns the target Plasmodium falciparum protein kinase 6 (PK6, PF3D7_1337100) (UniProt Q8IDW1). Kind of experiment: PfPK6 kinase inhibitors, biochemical, TCAMS library (AID 1159586). Particulars: recombinant PfPK6, Kinase-Glo ATP depletion luminescence. In general terms: In Kinase-Glo more light means more ATP remaining.
Experiment [7] addresses Protein kinase 7 (PK7), Plasmodium falciparum 3D7 (PF3D7_0213400) (UniProt Q7YTF7). Kind of experiment: inhibition of Plasmodium PK7 catalytic activity – biochemical, TCAMS antimalarial set, Kinase-Glo luminescence (AID 1159587). Particulars: recombinant PfPK7, Kinase-Glo ATP depletion luminescence.
The target of experiment [8] is Calcium-dependent protein kinase 4 (Plasmodium falciparum (isolate 3D7)) (UniProt Q8IBS5). Kind of experiment: PfCDPK4 kinase inhibitors, biochemical, TCAMS library (AID 1159588; cut-off not given, nearly all actives have IC50 up to about 0.91 µM). Particulars: recombinant PfCDPK4, Kinase-Glo ATP depletion luminescence.

Usually inhibition stands for the relative decrease from the control value, in per cent.

A number with no mark means an inactive call. For part of these data: Potency and affinity values are given separately. Activity calls are given as the source filed them. Unless noted, how the calls were made is not given here.

Sequence of Plasmodium falciparum protein kinase 6 (PK6, PF3D7_1337100) (Q8IDW1 1-305): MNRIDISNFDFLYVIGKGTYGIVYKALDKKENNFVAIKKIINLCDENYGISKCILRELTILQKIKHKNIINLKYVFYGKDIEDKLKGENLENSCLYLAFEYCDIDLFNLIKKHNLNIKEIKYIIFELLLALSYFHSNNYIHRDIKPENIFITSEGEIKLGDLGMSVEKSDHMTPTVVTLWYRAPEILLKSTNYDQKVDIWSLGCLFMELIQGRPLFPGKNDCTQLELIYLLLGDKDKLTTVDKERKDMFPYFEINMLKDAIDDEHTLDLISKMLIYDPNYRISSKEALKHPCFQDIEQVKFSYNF
Sequence of Protein kinase 7 (PK7), Plasmodium falciparum 3D7 (PF3D7_0213400) (Q7YTF7 1-343): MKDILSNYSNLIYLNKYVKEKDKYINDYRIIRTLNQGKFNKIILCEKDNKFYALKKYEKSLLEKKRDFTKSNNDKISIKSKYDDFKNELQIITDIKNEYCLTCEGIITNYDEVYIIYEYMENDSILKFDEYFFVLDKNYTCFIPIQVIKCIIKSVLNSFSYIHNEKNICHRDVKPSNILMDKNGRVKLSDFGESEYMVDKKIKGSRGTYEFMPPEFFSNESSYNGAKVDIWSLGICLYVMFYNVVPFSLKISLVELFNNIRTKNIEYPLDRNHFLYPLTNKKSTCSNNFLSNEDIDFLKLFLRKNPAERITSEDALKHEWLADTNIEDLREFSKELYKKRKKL
Sequence of Calcium-dependent protein kinase 4 (Plasmodium falciparum (isolate 3D7)) (Q8IBS5 whole entry, looked up): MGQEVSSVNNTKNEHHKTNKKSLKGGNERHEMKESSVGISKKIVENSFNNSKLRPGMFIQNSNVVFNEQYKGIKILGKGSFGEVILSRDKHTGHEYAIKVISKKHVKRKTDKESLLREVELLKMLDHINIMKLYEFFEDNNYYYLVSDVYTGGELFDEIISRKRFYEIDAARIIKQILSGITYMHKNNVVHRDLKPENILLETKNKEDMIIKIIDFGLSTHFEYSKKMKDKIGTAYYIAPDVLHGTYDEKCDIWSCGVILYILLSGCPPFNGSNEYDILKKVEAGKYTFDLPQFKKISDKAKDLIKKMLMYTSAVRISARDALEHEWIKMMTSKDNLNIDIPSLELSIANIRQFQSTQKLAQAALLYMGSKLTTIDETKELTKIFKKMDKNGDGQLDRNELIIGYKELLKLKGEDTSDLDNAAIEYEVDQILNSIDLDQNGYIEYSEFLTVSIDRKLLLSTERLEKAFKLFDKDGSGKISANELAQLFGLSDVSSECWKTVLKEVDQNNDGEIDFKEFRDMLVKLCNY
Sequence of Calcium-dependent protein kinase 1 (Plasmodium falciparum (isolate 3D7)) (P62344 whole entry, looked up): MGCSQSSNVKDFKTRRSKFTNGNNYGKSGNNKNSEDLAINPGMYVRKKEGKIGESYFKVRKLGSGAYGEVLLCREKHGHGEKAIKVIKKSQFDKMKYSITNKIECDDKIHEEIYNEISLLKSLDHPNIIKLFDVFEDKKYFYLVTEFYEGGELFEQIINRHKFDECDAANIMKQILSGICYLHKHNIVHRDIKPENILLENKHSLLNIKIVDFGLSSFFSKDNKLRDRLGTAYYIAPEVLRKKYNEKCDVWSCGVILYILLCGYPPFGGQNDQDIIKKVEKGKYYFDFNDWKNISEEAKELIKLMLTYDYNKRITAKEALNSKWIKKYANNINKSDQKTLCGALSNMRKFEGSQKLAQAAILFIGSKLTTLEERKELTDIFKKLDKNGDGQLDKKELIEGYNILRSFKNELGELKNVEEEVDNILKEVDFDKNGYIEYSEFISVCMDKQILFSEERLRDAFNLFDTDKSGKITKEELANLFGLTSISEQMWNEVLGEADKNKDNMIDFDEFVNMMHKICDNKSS
Sequence of L-lactate dehydrogenase (Plasmodium falciparum (isolate CDC / Honduras)) (Q27743 whole entry, looked up): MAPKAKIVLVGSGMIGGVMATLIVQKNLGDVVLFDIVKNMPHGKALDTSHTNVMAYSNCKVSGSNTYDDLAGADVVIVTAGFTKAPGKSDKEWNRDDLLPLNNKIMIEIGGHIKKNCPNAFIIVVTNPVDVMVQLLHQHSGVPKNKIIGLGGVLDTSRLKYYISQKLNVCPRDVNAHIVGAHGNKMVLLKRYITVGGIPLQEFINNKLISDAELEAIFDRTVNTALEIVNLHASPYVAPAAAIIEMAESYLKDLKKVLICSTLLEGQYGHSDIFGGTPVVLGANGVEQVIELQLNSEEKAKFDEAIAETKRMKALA

Take `CC(=O)N(Cc1nc(-c2cc(Cl)c(Cl)s2)cs1)c1c(C)cccc1C`: the growth inhibition in experiment [1] is 95% (active); in experiment [4], 98% (active). Further, the inhibition was 5% in experiment [2] and 3% in experiment [3]. For the same compound, the outcome in experiment [5], in experiment [6], in experiment [7] and in experiment [8] was inactive.

With `Nc1nc(N)c2c(ccc3ccccc32)n1`, the growth inhibition in experiment [1] is 20%; in experiment [4] it was 98% (active). Besides, the inhibition in experiment [2] is 60% (active); in experiment [3], -1%. The outcome in experiment [5], in experiment [6], in experiment [7] and in experiment [8] was inactive.

With `CC(C)CNC(=O)c1cncc(-c2ccc(CNCCCc3ccccc3)cc2)c1`, the growth inhibition in experiment [1] was 73% (active); in experiment [4], 101% (active). Besides, the inhibition in experiment [2] is 28%; in experiment [3], -6%. Moreover, the outcome in experiment [5], in experiment [6], in experiment [7] and in experiment [8] was inactive.

For `Clc1ccc(Nc2nc(Nc3ccc(Cl)c(Cl)c3)nc(Sc3nc4ccccc4[nH]3)n2)cc1Cl`, the growth inhibition in experiment [1] is 100% (active); in experiment [4], 99% (active). Further, the inhibition was 10% in experiment [2] and 1% in experiment [3]. The outcome in experiment [5], in experiment [6], in experiment [7] and in experiment [8] was inactive.

`CN(C)CCN(Cc1ccccc1-c1ccc(CNCCc2ccccc2)cc1)C(=O)c1ccccc1`: the results for the growth inhibition in experiment [1] and in experiment [4] were 97% (active) and 95% (active), respectively. Moreover, the results for the inhibition in experiment [2] and in experiment [3] were 81% (active) and -3%, respectively. Besides, the result in experiment [5], in experiment [6], in experiment [7] and in experiment [8] was inactive.

`CC(=O)Nc1ccc(CNC2Cc3ccc(-c4ccc(Cl)c(Cl)c4)cc3C2)cc1` (stereo not drawn): the growth inhibition in experiment [1] is 7%; in experiment [4], 89% (active). Also, the inhibition in experiment [2] is 49%; in experiment [3] it was -3%. Besides, the outcome in experiment [5], in experiment [6], in experiment [7] and in experiment [8] was inactive.

For the compound `COc1ccc(-c2cncc3ccc(C(=O)NCCCn4ccnc4)nc23)cc1`, the growth inhibition in experiment [1] was 99% (active); in experiment [4], 95% (active). The inhibition in experiment [2] was 28%; in experiment [3] it was -3%. For the same compound, the outcome in experiment [5], in experiment [6], in experiment [7] and in experiment [8] was inactive.

Consider `CC(C)c1ccc(NC(=S)NN=Cc2ccccn2)cc1`, for which the growth inhibition in experiment [1] was 98% (active); in experiment [4], 100% (active). In addition, the inhibition in experiment [2] is 47%; in experiment [3], -12%. In addition, the result in experiment [5], in experiment [6], in experiment [7] and in experiment [8] was inactive.

As to `Oc1ccc(-c2ccccc2)cc1CN1CCCCC1`, the figures for the growth inhibition in experiment [1] and in experiment [4] were 70% (active) and 93% (active), respectively. Also, the values for the inhibition in experiment [2] and in experiment [3] were 3% and -1%, respectively. In addition, the outcome in experiment [5], in experiment [6], in experiment [7] and in experiment [8] was inactive.

`CC(C)CNCc1ccc(-c2cccc(CN(CCCN3CCN(C)CC3)C(=O)/C=C/c3ccccc3)c2)cc1`: the figures for the growth inhibition in experiment [1] and in experiment [4] were 93% (active) and 95% (active), respectively. Moreover, the figures for the inhibition in experiment [2] and in experiment [3] were 43% and 0%, respectively. The result in experiment [5], in experiment [6], in experiment [7] and in experiment [8] was inactive.

For `O=S(=O)(c1ccccc1)n1ccc2cc(Nc3ncnc4cc(C#C[C@H]5CCCN5)sc34)ccc21`, the growth inhibition in experiment [1] was 56% (active); in experiment [4], 85% (active). Also, the figures for the inhibition in experiment [2] and in experiment [3] were 50% (active) and -3%, respectively. Also, the outcome in experiment [5], in experiment [6], in experiment [7] and in experiment [8] was inactive.

On to `CCCc1cc(OCCCOc2ccccc2)ccc1OCCCON1C(N)=NC(N)=NC1(C)C`, for which the growth inhibition in experiment [1] was 96% (active); in experiment [4] it was 94% (active). Moreover, the inhibition was 68% (active) in experiment [2] and 6% in experiment [3]. In addition, the outcome in experiment [5], in experiment [6], in experiment [7] and in experiment [8] was inactive.

Turning to `CCn1ccc2c(N3CCCS3(=O)=O)cc(C(=O)N[C@@H](Cc3ccccc3)[C@H](O)CNC3CCCCC3)cc21`, the growth inhibition in experiment [1] is 98% (active); in experiment [4] it was 97% (active). In addition, the figures for the inhibition in experiment [2] and in experiment [3] were -1% and 1%, respectively. The result in experiment [5], in experiment [6], in experiment [7] and in experiment [8] was inactive.

Consider `CC1(C)N=C(N)N=C(N)N1CCc1ccccc1`, for which the growth inhibition in experiment [1] was -1%; in experiment [4], 93% (active). Moreover, the inhibition in experiment [2] is 50% (active); in experiment [3], -4%. Besides, the result in experiment [5], in experiment [6], in experiment [7] and in experiment [8] was inactive.

With `NC(N)=NN=CC(=O)Nc1ccc(Cl)c(C(F)(F)F)c1`, the growth inhibition in experiment [1] is 0%; in experiment [4] it was 100% (active). Further, the inhibition was -6% in experiment [2] and 0% in experiment [3]. Moreover, the outcome in experiment [5], in experiment [6], in experiment [7] and in experiment [8] was inactive.

`CC(=O)c1ccc(-c2ccc(C(=O)NCCCCN3CCC(c4ccc5c(c4OCC(N)=O)CCCC5)CC3)cc2)s1`: the values for the growth inhibition in experiment [1] and in experiment [4] were 4% and 90% (active), respectively. The inhibition in experiment [2] was 26%; in experiment [3], -4%. The outcome in experiment [5], in experiment [6], in experiment [7] and in experiment [8] was inactive.

On to `COc1cc(F)c2nccc([C@@H](O)CN3CCC(NCc4nc5c(F)cccc5[nH]4)CC3)c2c1`, for which the growth inhibition in experiment [1] was 5%; in experiment [4] it was 99% (active). Moreover, the inhibition was 11% in experiment [2] and -4% in experiment [3]. In addition, the outcome in experiment [5], in experiment [6], in experiment [7] and in experiment [8] was inactive.

Consider `Cc1c(CCNC(=O)CCCN2CC(C)CC(C)C2)c2ccccc2n1C` (stereo not drawn), for which the growth inhibition in experiment [1] was 100% (active); in experiment [4], 87% (active). Moreover, the inhibition in experiment [2] is 8%; in experiment [3] it was -9%. For the same compound, the result in experiment [5], in experiment [6], in experiment [7] and in experiment [8] was inactive.

Turning to `COc1cc(C(=O)N2CCN(C(C)C)CC2)ccc1CN(C)CCCCN1CCN(c2cccc(Cl)c2Cl)CC1`, the growth inhibition in experiment [1] is 98% (active); in experiment [4] it was 101% (active). For the same compound, the inhibition in experiment [2] was 79% (active); in experiment [3], 6%. For the same compound, the result in experiment [5], in experiment [6], in experiment [7] and in experiment [8] was inactive.

Turning to `Cc1[nH]c(C)c(-c2ccc(C(F)(F)F)cc2)c(=O)c1Br`, the growth inhibition is 96% (active) in experiment [1] and 98% (active) in experiment [4]. Also, the inhibition is -5% in experiment [2] and -8% in experiment [3]. The outcome in experiment [5], in experiment [6], in experiment [7] and in experiment [8] was inactive.

Regarding `C1=CN(Cc2ccccc2)C=CC1=C1C=Nc2ccccc21`, the growth inhibition is 69% (active) in experiment [1] and 90% (active) in experiment [4]. Moreover, the inhibition in experiment [2] was 8%; in experiment [3], -3%. Moreover, the result in experiment [5], in experiment [6], in experiment [7] and in experiment [8] was inactive.

The values above are taken from PubChem BioAssay.
